# Compounds without any hit were thinned out: in the full panel of roughly 83,000, 20% have a hit.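 Results are percent growth after 48 hours of single-concentration exposure. 100 means growth as in untreated cells, lower positive values show inhibition; negative values down to -100 show cell death.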 Unmarked numbers belong to inactive results. The source made the active and inactive calls. The calls were made as follows: active = growth percent below 10; inactive = the rest.
# What was measured:
# Test in all cases: NCI-60 one-dose screen, 48 h (100 = growth as untreated, 0 = no growth, -100 = all killed)
# Conditions in all cases: 10 µM unless noted
# SR leukemia = system: SR leukemia
# RPMI-8226 leukemia = system: RPMI-8226 leukemia
# OVCAR-8 ovarian = system: OVCAR-8 ovarian
# OVCAR-5 ovarian = system: OVCAR-5 ovarian
# OVCAR-4 ovarian = system: OVCAR-4 ovarian
# SK-OV-3 ovarian = system: SK-OV-3 ovarian
# IGROV1 ovarian = system: IGROV1 ovarian
# OVCAR-3 ovarian = system: OVCAR-3 ovarian
# HS 578T breast = system: HS 578T breast
# NCI/ADR-RES ovarian = system: NCI/ADR-RES ovarian
# T-47D breast = system: T-47D breast
# BT-549 breast = system: BT-549 breast
# SW-620 colon = system: SW-620 colon
# MCF7 breast = system: MCF7 breast
# HCT-116 colon = system: HCT-116 colon
# HCC-2998 colon = system: HCC-2998 colon
# KM12 colon = system: KM12 colon
# MDA-MB-435 melanoma = system: MDA-MB-435 melanoma
SMILES,growth (SR leukemia),growth (RPMI-8226 leukemia),growth (OVCAR-8 ovarian),growth (OVCAR-5 ovarian),growth (OVCAR-4 ovarian),growth (SK-OV-3 ovarian),growth (IGROV1 ovarian),growth (OVCAR-3 ovarian),growth (HS 578T breast),growth (NCI/ADR-RES ovarian),growth (T-47D breast),growth (BT-549 breast) [%],growth (SW-620 colon),growth (MCF7 breast),growth (HCT-116 colon),growth (HCC-2998 colon),growth (KM12 colon),growth (MDA-MB-435 melanoma)
N/C(=N\N=C\c1cc2ccccc2[nH]1)N/N=C/c1cc2ccccc2[nH]1,6.87% (active),88.2%,97.4%,109%,83%,88.6%,64.4%,93.9%,90.3%,100%,88.8%,98.7,101%,69.8%,86.8%,99.6%,97.6%,–
COc1cc2c(cc1[N+](=O)[O-])-c1ccc([N+](=O)[O-])cc1/C2=N\O,62%,84%,80.1%,102%,79.6%,96.4%,97.3%,104%,89%,77.1%,91.1%,73.1,75.2%,58%,71.8%,106%,95.1%,–
COc1cccc(-c2nc3occn3c2-c2ccnc(NCCCNS(=O)(=O)c3cccc(F)c3)n2)c1,107%,68.1%,72.2%,135%,71.9%,86.3%,89%,88.1%,92.6%,85.8%,29.3%,96.1,115%,78.1%,82%,127%,92.6%,–
C=C(C)[C@@H]1CC[C@]2(C(=O)NCC(=O)OC)CC[C@]3(C)[C@H](CC[C@@H]4[C@@]5(C)Cc6c([nH]c7ccccc67)C(C)(C)[C@@H]5CC[C@]43C)[C@@H]12,47%,53.2%,85.4%,100%,66.5%,84.5%,85.1%,64.6%,95%,91%,47.7%,–,83%,63.5%,42%,103%,79.2%,90%
COc1c(Cl)cc(Cl)c2ccc(C=C3C(=O)NC(=S)NC3=O)nc12,99%,105%,109%,109%,109%,106%,108%,103%,102%,100%,101%,90.2,104%,90.7%,-76.2% (active),99.2%,112%,–
CC1(C)CN(c2cnc(C(=O)Nc3cc(F)cc4cccnc34)cn2)CCN1,7.28% (active),75.6%,96.5%,86.1%,15%,79.5%,36.2%,10.6%,71.6%,90.9%,44.3%,90.2,35.1%,9.21% (active),11.4%,92.2%,91.7%,–
NC(=O)CN1CCN(c2ccccc2Cl)CC1,99.5%,108%,122%,99.9%,124%,103%,108%,116%,102%,108%,96.9%,99.2,–,102%,100%,101%,109%,103%
COc1cc(NCC(C)(O)CN(CC(C)C)CC(C)C)c2nc(C)ccc2c1 (centres undefined),87.7%,68.6%,86.9%,89.5%,23.2%,98.6%,73.4%,24.8%,83.9%,79.6%,7.65% (active),–,86.5%,-46.1% (active),66.3%,75.5%,63.2%,102%
Cc1ccccc1C(c1ccccc1)c1ccccc1C,104%,89.5%,89.8%,85%,108%,75.1%,92.2%,104%,106%,104%,–,86.1,97.7%,98.8%,73.2%,101%,98.2%,105%
Cc1ccc(-c2c(Br)c(OC(=O)CO[C@@H]3C[C@H](C)CC[C@H]3C(C)C)c(-c3ccc(C)cc3C)c(Br)c2OC(=O)CO[C@H]2C[C@@H](C)CC[C@@H]2C(C)C)c(C)c1,104%,94.3%,89.6%,102%,106%,94.9%,108%,110%,98.9%,101%,–,85.5,109%,92.1%,89.4%,108%,107%,104%
NC(=O)c1cccc(-c2ccccc2N2CCCCC2)c1,66.4%,74.2%,99.7%,95.1%,89.9%,94.9%,92.4%,106%,101%,102%,83%,–,108%,92.5%,89.4%,102%,99.1%,100%
CCNC(=O)c1[nH]cc(-c2ccc(OC)cc2)c1-c1cc(OC)cc(OC)c1,92.6%,87.7%,93.4%,99.6%,81.4%,145%,80.3%,83.5%,87.1%,86.9%,–,90.2,101%,99.5%,82.3%,102%,89.9%,84.3%
Cc1c2c(cc[n+]1Cc1ccc(F)cc1)c1ccc(OCc3cccc(F)c3)cc1n2Cc1cccc(F)c1,-48.7% (active),-33% (active),-81.6% (active),4.86% (active),-80.8% (active),2.43% (active),-67.4% (active),-98.5% (active),-40.9% (active),85%,-75.8% (active),–,-87.6% (active),-76.7% (active),-92.1% (active),-92.5% (active),-98.8% (active),-91.8% (active)
COc1cc(-c2nc3occn3c2-c2ccnc(NCCNS(=O)(=O)c3ccc(Cl)cc3)n2)ccc1F,71.9%,48.8%,85.4%,118%,78.6%,67.3%,64.6%,114%,77.8%,82.2%,–,95.5,109%,65.5%,63.6%,103%,86.9%,62.2%
Cc1ccc(C2CC(c3cccc(Nc4ccncc4)c3)=NN2c2ccc(Cl)cc2)cc1 (centres undefined),-12.4% (active),-46% (active),-35% (active),-100% (active),-83.2% (active),-92.3% (active),-92.7% (active),-91.1% (active),-55.9% (active),-63% (active),–,96.5,-46.9% (active),-73.4% (active),-80.1% (active),-93.4% (active),-89.3% (active),-84.7% (active)
Clc1nc(Cl)c2ncn(CC3(Cn4cnc5c(Cl)nc(Cl)nc54)COC3)c2n1,-76.1% (active),-63.5% (active),-83.7% (active),-86% (active),-87.9% (active),-99.8% (active),-93.3% (active),-93.3% (active),-43.8% (active),-57.4% (active),-61.7% (active),–,-88.7% (active),-52.4% (active),-100% (active),-85.3% (active),-73.4% (active),-85.7% (active)
COc1c(Cl)cc(Cl)c2ccc(C=C3C(=O)N(C)C(=O)N(C)C3=O)nc12,93.2%,102%,111%,111%,104%,101%,114%,104%,104%,106%,–,90.4,105%,94.9%,-46.6% (active),101%,101%,102%
